# Source: PubChem BioAssay
# Values without a mark were called inactive.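 Rule for the calls: active = inhibition at or above 50% relative to wild type and mutant plate controls; inactive = inhibition below 50%.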
# Experiment: loss of swimming-algae plug formation – whole organism, Chlamydomonas reinhardtii, WT vs cilia-less mutant, absorbance, 96-well, primary screen (AID 463189);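 note: 0% = wild type cc124 cells in DMSO and 100% = ciliumless bld1 mutant cells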
# Conditions: Chlamydomonas reinhardtii gravitaxis, OD600 absorbance, 2 days; at 10 µM; hits give high values
row,Compound,inhibition
1,CCC1(C)CC(=O)NC1=O (stereo unspecified),1.95%
2,O=c1ccn([C@@H]2O[C@H](COP(=O)(O)OP(=O)(O)O)[C@@H](O)[C@H]2O)c(=O)[nH]1,13.9%
3,NCCCCNS(=O)(=O)c1cccc2c(Cl)cccc12,-1.51%
4,CC(C(O)c1ccc(O)cc1)N1CCC(Cc2ccccc2)CC1 (stereo unspecified),1.86%
5,CNc1cc(NS(=O)(=O)c2ccc(N)cc2)nc(NC)n1,-3.79%
6,CC#C[C@]1(O)CC[C@H]2[C@@H]3CCC4=CC(=O)CCC4=C3[C@@H](c3ccc(N(C)C)cc3)C[C@@]21C,1.39%
